Data published in PubChem BioAssay.
Calls of active or inactive are those of the source.

Columns and labels:
[1] = system: Plasmodium falciparum Sir2 (PF13_0152, Sir2A); assay: Plasmodium falciparum Sir2A binding compounds – biochemical, small-molecule microarray, 635 nm fluorescence, primary screen (AID 1098); conditions: fluorescence 635 nm, higher = more signal;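 also: score merges spot fluorescence intensity with its signal-to-noise ratio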
[2] = probe aDKK1 binding to arrayed compounds – biochemical, biotinylated probe, 635/667 nm fluorescence, primary screen (AID 1099); conditions: small-molecule microarray, higher = more signal;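 also: score merges 667nm spot fluorescence with signal to noise across triplicate slides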
[3] = probe aCHRDL2 binding to arrayed compounds – biochemical, biotinylated probe, 635/667 nm fluorescence, primary screen (AID 1100); conditions: small-molecule microarray, higher = more signal
[4] = change in splice reporter luminescence, either direction, cell-based, HEK293, spliceosome inhibition project, primary screen (AID 1101); conditions: HEK293 splicing luciferase reporter, 24 h, higher = more signal, called active from +8 up or from −8 down;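 also: HEK293 cells carrying a splicing-competent luciferase reporter gene; test concentration not given here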
[5] = target: Fibroblast growth factor 10 (Homo sapiens) (UniProt O15520); assay: compounds binding fibroblast growth factor 10 – biochemical, small-molecule microarray, 635 nm fluorescence, primary screen (AID 1102); conditions: FGF10 binding, fluorescence 635 nm, higher = more signal
Sequence of Fibroblast growth factor 10 (Homo sapiens) (O15520 whole entry, looked up): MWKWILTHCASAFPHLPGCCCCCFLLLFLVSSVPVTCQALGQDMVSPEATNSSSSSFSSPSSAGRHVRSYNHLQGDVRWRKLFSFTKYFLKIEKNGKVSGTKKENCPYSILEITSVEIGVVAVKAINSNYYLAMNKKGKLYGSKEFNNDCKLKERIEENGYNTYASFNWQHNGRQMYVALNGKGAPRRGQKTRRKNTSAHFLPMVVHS

[6] = system: glycogen synthase kinase-3 (GSK3A per assay name; protocol says GSK3B); assay: compounds binding glycogen synthase kinase-3 – biochemical, small-molecule microarray, 635 nm fluorescence, GSK3A, primary screen (AID 1103); conditions: fluorescence 635 nm, higher = more signal; also: the record names both GSK3A and GSK3B
[7] = target: Epidermal growth factor receptor (Homo sapiens) (UniProt P00533); assay: compounds binding epidermal growth factor receptor – biochemical, small-molecule microarray, 635 nm fluorescence, primary screen (AID 1104); conditions: EGFR binding, higher = more signal;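 also: score merges 667 nm emission intensity with spot signal to noise over triplicate slides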
Sequence of Epidermal growth factor receptor (Homo sapiens) (P00533 whole entry, looked up): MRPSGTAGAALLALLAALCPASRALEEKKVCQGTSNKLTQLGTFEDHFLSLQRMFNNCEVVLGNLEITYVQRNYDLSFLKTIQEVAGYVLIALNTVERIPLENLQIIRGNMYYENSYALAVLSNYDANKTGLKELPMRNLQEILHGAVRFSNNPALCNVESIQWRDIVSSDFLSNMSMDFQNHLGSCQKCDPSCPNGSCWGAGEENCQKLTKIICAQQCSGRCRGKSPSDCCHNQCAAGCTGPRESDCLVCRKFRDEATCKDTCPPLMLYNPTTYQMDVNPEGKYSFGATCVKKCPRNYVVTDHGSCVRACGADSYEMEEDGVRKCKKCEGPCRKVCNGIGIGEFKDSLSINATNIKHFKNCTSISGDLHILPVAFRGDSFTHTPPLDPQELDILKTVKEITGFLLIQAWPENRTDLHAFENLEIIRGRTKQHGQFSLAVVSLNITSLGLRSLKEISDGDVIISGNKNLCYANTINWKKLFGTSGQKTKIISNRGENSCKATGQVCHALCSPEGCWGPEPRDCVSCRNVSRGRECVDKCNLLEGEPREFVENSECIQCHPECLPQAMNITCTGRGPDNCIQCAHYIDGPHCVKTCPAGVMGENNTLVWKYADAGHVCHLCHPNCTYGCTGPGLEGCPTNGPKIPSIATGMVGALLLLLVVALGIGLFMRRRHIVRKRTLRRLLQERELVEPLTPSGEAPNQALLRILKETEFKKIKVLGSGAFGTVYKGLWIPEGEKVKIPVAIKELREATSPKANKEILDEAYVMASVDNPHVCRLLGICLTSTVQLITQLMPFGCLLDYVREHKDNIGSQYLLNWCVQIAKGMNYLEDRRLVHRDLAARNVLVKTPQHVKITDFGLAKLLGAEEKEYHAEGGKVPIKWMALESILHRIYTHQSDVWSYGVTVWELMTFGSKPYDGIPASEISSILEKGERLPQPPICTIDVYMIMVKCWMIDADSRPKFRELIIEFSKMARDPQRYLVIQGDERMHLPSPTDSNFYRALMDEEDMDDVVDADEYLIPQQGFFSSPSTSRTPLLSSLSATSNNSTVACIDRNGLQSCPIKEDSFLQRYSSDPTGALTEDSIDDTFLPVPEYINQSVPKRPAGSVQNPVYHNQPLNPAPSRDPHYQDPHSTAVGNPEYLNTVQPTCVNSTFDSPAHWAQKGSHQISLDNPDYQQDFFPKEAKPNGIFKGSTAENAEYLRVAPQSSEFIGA

[8] = target: Follistatin-related protein 3 (Homo sapiens) (UniProt O95633); assay: compounds binding follistatin-related protein 3 – biochemical, small-molecule microarray, 635 nm fluorescence, primary screen (AID 1105); conditions: FSTL3 binding, higher = more signal;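 also: score merges emission near 667 nm and signal to noise per printed spot across three slides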
Sequence of Follistatin-related protein 3 (Homo sapiens) (O95633 whole entry, looked up): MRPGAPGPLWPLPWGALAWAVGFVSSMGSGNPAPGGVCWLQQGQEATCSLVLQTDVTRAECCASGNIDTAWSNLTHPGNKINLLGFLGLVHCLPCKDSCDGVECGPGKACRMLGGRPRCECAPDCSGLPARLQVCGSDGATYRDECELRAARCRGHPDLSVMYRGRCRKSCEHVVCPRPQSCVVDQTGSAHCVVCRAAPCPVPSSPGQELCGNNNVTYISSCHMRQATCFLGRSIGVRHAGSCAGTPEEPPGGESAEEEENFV

[9] = target: Dickkopf-related protein 1 (Homo sapiens) (UniProt O94907); assay: small molecules binding DKK1 protein – biochemical, small-molecule microarray, 635 nm fluorescence scan, primary screen (AID 1106); conditions: higher = more signal;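 also: score merges emission near 667 nm with signal to noise over three replicate slides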
Sequence of Dickkopf-related protein 1 (Homo sapiens) (O94907 whole entry, looked up): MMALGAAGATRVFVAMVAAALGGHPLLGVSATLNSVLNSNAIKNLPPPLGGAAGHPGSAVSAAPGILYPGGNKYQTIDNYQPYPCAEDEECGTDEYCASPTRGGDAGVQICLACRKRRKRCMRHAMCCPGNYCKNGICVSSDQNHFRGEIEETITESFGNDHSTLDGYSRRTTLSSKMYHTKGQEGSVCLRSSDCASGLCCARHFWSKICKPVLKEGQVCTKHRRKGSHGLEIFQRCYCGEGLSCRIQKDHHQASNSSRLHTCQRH

[10] = system: Inhibin beta A chain (activin A); assay: small molecules binding activin A – biochemical, small-molecule microarray, 635 nm fluorescence scan, primary screen (AID 1107); conditions: INHBA, higher = more signal;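 also: mouse activin A protein probed at 4.33 µg/mL on printed slides; score merges bound-protein fluorescence near 667 nm with spot signal-to-noise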
[11] = system: Human papillomavirus type 1a protein E7 (residues 44-93); assay: small molecules binding HPV E7 44-93 – biochemical, small-molecule microarray, residues 44-93, 635 nm fluorescence, primary screen (AID 1108); conditions: fluorescence 635 nm, higher = more signal;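 also: E7 fragment applied at 1 µg/mL in TBST for 1 h at 4 C; score combines spot fluorescence with its signal to noise ratio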
[12] = hepatitis C replication reporter changes, two-sided – Huh7 cells, luciferase reporter, HCV replication inhibitor project, primary screen (AID 1109); conditions: Huh7 HCV replicon luciferase reporter, 48 h; higher = more signal;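 also: huh7 hepatoma cells harbouring a luciferase neomycin HCV replicon reporter; luciferase luminescence as measure of HCV replicon replication; test concentration not given here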
[13] = target: Left-right determination factor 2 (Homo sapiens) (UniProt O00292); assay: small molecules binding LEFTY2 protein – biochemical, small-molecule microarray, 635 nm fluorescence scan, primary screen (AID 1110); conditions: higher = more signal
Sequence of Left-right determination factor 2 (Homo sapiens) (O00292 whole entry, looked up): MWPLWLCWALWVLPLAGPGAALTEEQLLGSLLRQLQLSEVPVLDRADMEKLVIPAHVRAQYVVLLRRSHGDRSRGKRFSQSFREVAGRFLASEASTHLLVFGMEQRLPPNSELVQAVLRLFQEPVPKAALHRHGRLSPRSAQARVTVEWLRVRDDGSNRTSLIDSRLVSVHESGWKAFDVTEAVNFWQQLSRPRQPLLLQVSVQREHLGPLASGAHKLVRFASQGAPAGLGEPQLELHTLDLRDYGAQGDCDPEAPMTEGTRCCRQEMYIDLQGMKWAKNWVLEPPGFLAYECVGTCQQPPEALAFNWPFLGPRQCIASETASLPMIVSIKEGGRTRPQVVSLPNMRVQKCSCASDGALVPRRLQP

[14] = target: Calmodulin-1 (Homo sapiens) (UniProt P0DP23); assay: small molecules binding calmodulin-1 with EGTA – biochemical, small-molecule microarray, Cy5-labelled CALM1, profiling panel (AID 1111); conditions: Cy5-CALM1 binding fluorescence, higher = more signal;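 also: labelled calmodulin applied in Tris saline Tween buffer holding calcium plus EGTA and DTT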
[15] = target: Calmodulin-1 (Homo sapiens) (UniProt P0DP23); assay: small molecules binding Ca-loaded calmodulin-1 – biochemical, small-molecule microarray, Cy5-labelled CALM1, plus calcium, artefact control for SMM control-protein annotation, profiling panel (AID 1112); conditions: Cy5-CALM1 binding fluorescence, higher = more signal;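 also: score merges spot fluorescence with signal to noise from triplicate slides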
[16] = probe aWnt5a binding to arrayed compounds – biochemical, biotinylated probe, 635/667 nm fluorescence, primary screen (AID 1113); conditions: small-molecule microarray, higher = more signal;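 also: score merges 667 nm fluorescence intensity with signal-to-noise per printed feature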
[17] = probe aShh binding to arrayed compounds – biochemical, biotinylated probe, 635/667 nm fluorescence, primary screen (AID 1114); conditions: small-molecule microarray, higher = more signal;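 also: probe is biotin-labelled aShh protein from a stem cell growth factor screen; measures binding of labelled protein to compounds printed on the slide; score merges feature fluorescence at 667 nm with signal-to-noise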
[18] = probe aNog binding to arrayed compounds – biochemical, biotinylated probe, 635/667 nm fluorescence, primary screen (AID 1115); conditions: small-molecule microarray, higher = more signal;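 also: probe is biotinylated aNog protein used at 0.15 µg/mL for 1 h at 4 C; z-score combines 667 nm fluorescence of each spot with its signal to noise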
[19] = target: Torsin-1A-interacting protein 1 (Homo sapiens) (UniProt Q5JTV8); assay: compound microarray binding of lysate hLAP1 – cell lysate, small-molecule microarray, COS7 lysate, 635/667 nm fluorescence, primary screen (AID 1116); conditions: 635 nm fluorescence, higher = more signal
Sequence of Torsin-1A-interacting protein 1 (Homo sapiens) (Q5JTV8 whole entry, looked up): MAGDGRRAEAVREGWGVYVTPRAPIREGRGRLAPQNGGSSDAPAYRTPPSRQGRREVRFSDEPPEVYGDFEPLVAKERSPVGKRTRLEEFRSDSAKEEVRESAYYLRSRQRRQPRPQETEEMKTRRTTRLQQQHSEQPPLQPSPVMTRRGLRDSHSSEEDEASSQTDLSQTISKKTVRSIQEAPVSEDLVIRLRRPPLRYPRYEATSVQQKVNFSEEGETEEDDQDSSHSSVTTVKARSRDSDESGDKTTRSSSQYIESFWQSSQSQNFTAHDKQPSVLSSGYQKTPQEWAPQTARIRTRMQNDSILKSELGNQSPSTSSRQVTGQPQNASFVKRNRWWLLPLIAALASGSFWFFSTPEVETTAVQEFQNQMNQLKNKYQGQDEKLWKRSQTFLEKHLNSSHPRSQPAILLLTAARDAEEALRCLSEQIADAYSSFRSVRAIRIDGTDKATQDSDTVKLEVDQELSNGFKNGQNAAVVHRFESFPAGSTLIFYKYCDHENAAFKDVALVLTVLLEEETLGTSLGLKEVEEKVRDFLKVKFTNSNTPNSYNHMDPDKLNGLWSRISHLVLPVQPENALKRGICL

[20] = target: Alpha-bungarotoxin (Bungarus multicinctus) (UniProt P60615); assay: compounds binding labelled alpha-BTX control protein – biochemical, small-molecule microarray, Alexa647 label, 635/667 nm fluorescence, artefact control for SMM control protein annotation, profiling panel (AID 1117); conditions: alpha-BTX-A647 binding fluorescence, higher = more signal
Sequence of Alpha-bungarotoxin (Bungarus multicinctus) (P60615 whole entry, looked up): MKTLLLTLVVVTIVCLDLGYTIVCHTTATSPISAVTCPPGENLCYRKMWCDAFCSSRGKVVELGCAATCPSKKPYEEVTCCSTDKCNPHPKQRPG

Row | Compound | composite z-score [1] | composite z-score [2] | composite z-score [3] | z-score [4] | composite z-score [5] | composite z-score [6] | composite z-score [7] | composite z-score [8] | composite z-score [9] | composite z-score [10] | composite z-score [11] | z-score [12] | composite z-score [13] | composite z-score [14] | composite z-score [15] | composite z-score [16] | composite z-score [17] | composite z-score [18] | composite z-score [19] | composite z-score [20]
1 | C=C(C1=CCN(S(=O)(=O)c2ccc(C)cc2)C1)[C@@H](OC(C)=O)[C@@H]1CCCN1S(=O)(=O)c1ccccc1[N+](=O)[O-] | 1.55 | -0.362 | -0.254 | -3.24 (inactive) | 0.0611 | -0.297 | -0.0578 | -0.114 | -0.239 | 1.2 | -0.38 | -4.62 | -0.0476 | -0.765 | -0.856 | -0.208 | 0.0469 | 0.353 | 0.156 | -1.48
2 | COC(=O)c1c(CC[C@@H](CO)NC(=O)Nc2ccc(OC)cc2)oc(C(=O)Cc2ccccc2)c1C(=O)OC | 1.36 | 0.0707 | -0.0477 | -0.487 (inactive) | 0.394 | 0.618 | 0.0445 | 0.325 | 0.353 | 0.306 | 0.316 | 0.685 | 0.239 | -0.315 | -0.464 | -0.0445 | -0.138 | 0.068 | 0.333 | 0.655
3 | C=CCN1C(=O)[C@@]2(O[C@@H](CCO)[C@H]([Si](C)(C)c3ccc(OC)cc3)[C@H]2C)c2cc(N(C=O)c3ccccc3)ccc21 | 0.592 | 0.235 | 0.453 | -3.43 (inactive) | 0.341 | -0.0443 | -0.131 | 0.131 | 0.0733 | 1.01 | 0.192 | -5.12 | 0.0105 | 0.905 | 1.06 | -0.0643 | -0.138 | 0.238 | 0.473 | 0.37
4 | CC(C)(C)OC(=O)CC[C@@]12N=C(c3ccc(OCCCO)cc3)O[C@@H]1c1ccccc1N(Cc1ccccc1)C2=O | 0.727 | 0.692 | 1.05 | -0.00084 (inactive) | 0.732 | 1.19 | -0.244 | 0.51 | 0.117 | 1.14 | -0.0568 | -2.38 | -0.202 | 0.61 | 0.621 | -0.0327 | 0.138 | 0.943 | 0.786 | 1.36
5 | Cc1ccc(S[C@]2(C(=O)NCC(C)C)CC(=O)N(C(C)C)[C@@H]2c2ccc(CO)cc2)cc1 | 0.0739 | 0.457 | 0.696 | -0.982 (inactive) | -0.475 | -0.771 | -0.33 | -0.196 | -0.574 | 0.727 | -0.962 | -0.725 | -0.594 | -0.886 | 0.134 | -0.124 | -0.137 | -0.163 | 0.623 | -1.11
6 | COc1ccc(/C=C/C(=O)c2cccc(OCC(=O)OC(C)(C)C)c2)cc1 | 0.726 | 0.145 | 0.436 | -0.611 (inactive) | -0.189 | 0.483 | -0.693 | -0.525 | -0.442 | 0.379 | 0.268 | 1.33 | -0.606 | -0.0784 | -0.159 | -0.173 | -0.2 | -0.5 | 0.154 | 0.45
7 | C=CCNC(=O)[C@H]1[C@@H]2C(=O)O[C@@H](c3ccccc3)[C@@H](c3ccccc3)N2[C@@H](c2ccc(OCCO)cc2)[C@]12C(=O)Nc1ccc(C#CCCO)cc12 | 1.36 | 0.299 | 0.797 | -1.26 (inactive) | 0.241 | -0.145 | -0.105 | 0.359 | -0.059 | 0.629 | 0.699 | -0.735 | -0.0631 | 0.0076 | 0.295 | -0.175 | -0.0769 | 0.332 | 1.42 | 1.9
8 | C=C(/C(=C/C[C@H](OC(C)=O)c1cccc(OCCO)c1)c1cc(C(=O)OC)ccc1OC)C(C)C | 0.86 | -0.0559 | 0.132 | -0.846 (inactive) | 0.306 | -0.116 | -0.805 | -0.948 | -0.316 | 0.576 | -0.0954 | -0.556 | -0.516 | -1 | -0.551 | -0.124 | -0.0337 | 0.209 | 0.19 | -1.33
9 | C=C(COC)/C(=C/C[C@H](OC(C)=O)c1ccc(CO)o1)c1cnc2ccccc2c1 | 1.05 | 0.0967 | 0.131 | -1.03 (inactive) | 0.979 | 1.29 | 0.477 | 1.48 | 0.639 | 1.61 | 0.729 | -1.18 | 0.149 | 0.143 | -0.387 | -0.0445 | 0.0893 | 0.186 | 0.845 | 2.83
10 | NC(=O)NCC#Cc1ccc2c(c1)[C@]1(C(=O)N2)[C@H](c2ccc(OCCO)cc2)N2[C@H](c3ccccc3)[C@H](c3ccccc3)OC(=O)[C@H]2[C@@H]1C(=O)Nc1nc2ccccc2s1 | 0.0284 | 0.918 | 1.2 | -1 (inactive) | 0.178 | -0.282 | -0.345 | 0.224 | -0.463 | 1.35 | -0.107 | -0.495 | -0.64 | 0.728 | 0.789 | -0.184 | 0.046 | 0.339 | 0.173 | 1.03
11 | CC(C)C[C@@H]1NC(=O)[C@@H]2C[C@H](C(=O)NCCCCCNC(=O)CS)[C@H](c3cccc(OCCO)c3)N2C1=O | 1.68 | 0.588 | 0.619 | -1.15 (inactive) | 0.654 | 1.32 | 0.717 | 0.921 | 0.741 | 0.947 | 0.64 | 0.568 | 0.581 | 0.942 | 0.0355 | -0.0236 | 0.242 | 0.418 | 1.25 | 2.72
